SMILES strings stand for the structures. The whole screen tested about 350,000 compounds, of which about 5,500 (1.6%) were called active.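 Rule for the calls: active = significant combined selectivity score with lowered wild-type GFP, culture density cut under 30%, mutant RFP and density less affected; inactive = any of these conditions unmet.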 The entries come from a sample that favours actives as a whole.

The nature of the assay: GFP drop in mixed WT/humanized-ribosome E. coli culture – GFP/RFP fluorescence, OD600, single point, bacterial rRNA inhibitor project, primary screen (AID 720706). As to conditions: E. coli WT GFP vs humanized-ribosome RFP mutants, 24 h; GFP signal change (wild-type ribosome): stronger effect = lower value, DMSO median 0, no signal -100; OD600 change: measured here: OD600 growth, DMSO median 0, no signal -100; RFP signal change: measured here: RFP humanized mutant strains, DMSO median 0, no signal -100, concentration not given here.
`O=C(C[C@H]1C[C@@H]2c3cc(NS(=O)(=O)c4ccc(F)cc4)ccc3O[C@@H]2[C@H](CO)O1)NCc1cccc(F)c1`: the GFP signal change (wild-type ribosome) is 0.64% (inactive), the OD600 change was -2.85% and the RFP signal change was 2.59%.

With `COC(=O)C[C@H]1C[C@H]2c3cc(NC(=O)NC4CCCCC4)ccc3O[C@H]2[C@H](CO)O1`, the GFP signal change (wild-type ribosome) was 3.18% (inactive), the OD600 change is 0.77% and the RFP signal change was 1.45%.

On to `CCNC(=O)[C@H]1[C@H](CO)[C@H]2Cn3c(cccc3=O)[C@@H]1N2Cc1cc(F)ccc1F`, for which the GFP signal change (wild-type ribosome) is 0.156% (inactive), the OD600 change was 3.74% and the RFP signal change came to 1%.

For `O=C1CN(S(=O)(=O)Cc2ccccc2)C[C@@H]2[C@@H](c3ccc(C#Cc4cccc(F)c4)cc3)[C@@H](CO)N12`, the GFP signal change (wild-type ribosome) is -6.58% (inactive), the OD600 change is -36.6% and the RFP signal change came out at 26.9%.

Regarding `C[C@@H](NC(=O)C[C@@H]1CC[C@H](NC(=O)Cc2ccccn2)[C@H](CO)O1)c1ccccc1`, the GFP signal change (wild-type ribosome) is 1.1% (inactive), the OD600 change turned out to be -1.33% and the RFP signal change amounted to 0.264%.

For the compound `OC[C@@H]1CN(Cc2cccs2)C[C@H](n2cnc3c(NC4CCCC4)ncnc32)O1`, the GFP signal change (wild-type ribosome) was -2.42% (inactive), the OD600 change is -4.54% and the RFP signal change is 4.82%.

Take `CN(C)C(=O)C[C@H]1C[C@@H]2c3cc(NC(=O)CC4CC4)ccc3O[C@@H]2[C@@H](CO)O1`: the GFP signal change (wild-type ribosome) was 1.34% (inactive), the OD600 change came to 0.566% and the RFP signal change is 1.23%.

Regarding `CCOc1ccccc1NC(=O)C1CCN(S(=O)(=O)c2c(C)nn(C)c2C)CC1`, the GFP signal change (wild-type ribosome) is 3.06% (inactive), the OD600 change worked out at -0.4% and the RFP signal change is -2.77%.

For the compound `CN1CCN(C(=O)c2ccc(-c3ccc(Br)cc3)o2)CC1`, the GFP signal change (wild-type ribosome) is -5.31% (inactive), the OD600 change is -1.78% and the RFP signal change is 2.79%.

Regarding `O=C(CCCO)N/N=C/c1cc(Br)ccc1O`, the GFP signal change (wild-type ribosome) is -15.6% (active), the OD600 change is 11.6% and the RFP signal change was 1.76%.

On to `O=C(NCC[C@H]1CC[C@H](NS(=O)(=O)c2ccccc2)[C@H](CO)O1)c1cc(Cl)cc(Cl)c1`, for which the GFP signal change (wild-type ribosome) was -5.21% (inactive), the OD600 change was -26.1% and the RFP signal change was determined as 22%.

`COc1cccc(-c2ccc3c(c2)[C@@H]2[C@@H](CCN2C(=O)CN2CCOCC2)[C@H](CO)N3)c1`: the GFP signal change (wild-type ribosome) was -1.73% (inactive), the OD600 change is 12.1% and the RFP signal change was -1.6%.

Turning to `CN(c1cccc(NC(=O)c2ccc(CN3CCc4ccccc4C3)cc2)c1)S(C)(=O)=O`, the GFP signal change (wild-type ribosome) is -21.5% (active), the OD600 change amounted to -11.3% and the RFP signal change came out at -3.92%.

In the case of `Cc1nc(-c2ccc([N+](=O)[O-])cc2)c(-c2ccccc2)o1`, the GFP signal change (wild-type ribosome) is -32% (active), the OD600 change was -14.4% and the RFP signal change is 13.4%.

With `COCC(=O)N1CC(=O)N2[C@@H](CO)[C@@H](c3ccc(C#CC(C)C)cc3)[C@@H]2C1`, the GFP signal change (wild-type ribosome) was -0.482% (inactive), the OD600 change is 2.33% and the RFP signal change was -1.33%.

Consider `COc1ccc2c3c([nH]c2c1)[C@H](CO)N(Cc1cccc(F)c1)CC31CCN(CC2CC2)CC1`, for which the GFP signal change (wild-type ribosome) was 4.42% (inactive), the OD600 change is 4.76% and the RFP signal change was found to be -1.35%.

As for `O=C(NNS(=O)(=O)c1ccccc1)c1cnn(-c2ccc(Cl)cc2)c1C(F)(F)F`, the GFP signal change (wild-type ribosome) is -40.1% (active), the OD600 change is 20.1% and the RFP signal change was 3.85%.

For the compound `COc1ccc(S(=O)(=O)Nc2ccc3cn[nH]c3c2)cc1[N+](=O)[O-]`, the GFP signal change (wild-type ribosome) was 3.58% (inactive), the OD600 change came out at 9.25% and the RFP signal change is -2.09%.

Regarding `Cc1ccc(S(=O)(=O)N(C)C[C@@H]2Oc3ccc(NC(=O)Cn4cnnn4)cc3CC(=O)N([C@H](C)CO)C[C@H]2C)cc1`, the GFP signal change (wild-type ribosome) was -0.977% (inactive), the OD600 change is 0.458% and the RFP signal change was -4.09%.

With `O=C(CC1CC1)N1[C@@H](CO)[C@H](c2ccccc2)C12CN(Cc1cccnc1)C2`, the GFP signal change (wild-type ribosome) is 1.16% (inactive), the OD600 change is -2.09% and the RFP signal change was 1.37%.

Take `CCCCCn1nnnc1-c1nc2cc3ccccc3cc2[nH]c1=O`: the GFP signal change (wild-type ribosome) was -19.2% (active), the OD600 change was -5.54% and the RFP signal change is 8.22%.

Regarding `CC(C)(C)NC(=O)NC(=O)COC(=O)Cc1c(F)cccc1Cl`, the GFP signal change (wild-type ribosome) is -13.1% (inactive), the OD600 change was -4.75% and the RFP signal change was determined as 3.43%.

Turning to `C[C@@H]1CN([C@@H](C)CO)S(=O)(=O)c2ccc(Br)cc2O[C@@H]1CN(C)C(=O)C1CCCCC1`, the GFP signal change (wild-type ribosome) is -5.25% (inactive), the OD600 change was determined as -9.29% and the RFP signal change was 0.015%.

As to `CCOc1ccc(C(C)=O)cc1COC(=O)c1cnc(Cl)c(Cl)c1`, the GFP signal change (wild-type ribosome) is 4.75% (inactive), the OD600 change is 3.34% and the RFP signal change amounted to -2.34%.

Turning to `C/C=C/c1ccc([C@H]2[C@@H](CO)N(C(=O)Cc3ccncc3)[C@@H]2CNC(C)=O)cc1`, the GFP signal change (wild-type ribosome) is 1.54% (inactive), the OD600 change was 6.92% and the RFP signal change came to -0.347%.

Consider `O=C(NCc1nnnn1-c1ccc(Cl)cc1)c1ccc2c(c1)OCO2`, for which the GFP signal change (wild-type ribosome) was 5.87% (inactive), the OD600 change came out at 4.9% and the RFP signal change came out at -2.26%.

Take `COc1ccccc1NC(=O)N1C[C@@H](O)COC[C@H]2O[C@@H](CC(=O)NCc3ccccc3)CC[C@@H]21`: the GFP signal change (wild-type ribosome) was -2.42% (inactive), the OD600 change was -2.65% and the RFP signal change stood at 2.34%.

For `CC(/C=N/NC(=O)c1cc(-c2ccc3ccccc3c2)n[nH]1)=C\c1ccco1`, the GFP signal change (wild-type ribosome) was -18.4% (active), the OD600 change is -4.31% and the RFP signal change was 6.39%.

Consider `COc1ccc(-c2nc(CCNC(=O)c3ccc(Br)o3)cs2)cc1`, for which the GFP signal change (wild-type ribosome) was -22.8% (inactive), the OD600 change was -75.5% and the RFP signal change is -22.8%.

`C[C@H]1CCCCO[C@@H](CN(C)C(=O)Nc2cccc3ccccc23)[C@@H](C)CN([C@@H](C)CO)C(=O)c2cc(NS(=O)(=O)c3cn(C)cn3)ccc2O1`: the GFP signal change (wild-type ribosome) was 0.08% (inactive), the OD600 change was -14.1% and the RFP signal change came to 8.18%.

In the case of `Cc1ccc(/C(N)=N/OC(=O)COc2ccc(Cl)c(C)c2)cc1`, the GFP signal change (wild-type ribosome) is 6.91% (inactive), the OD600 change was determined as 1.73% and the RFP signal change came to -7.27%.

In the case of `COc1ccc(O)c(C(=O)c2cnc3c(c2)c(-c2ccc(F)cc2)c(C#N)c(=O)n3C)c1`, the GFP signal change (wild-type ribosome) is -17% (active), the OD600 change was 6.31% and the RFP signal change stood at 1.18%.

For the origin of these results see PubChem BioAssay AID720706 (Broad Institute, 2013).
